Experimental findings from PubChem BioAssay (Tox21) are described below.

Each structure is given as a SMILES string. Records with an inconclusive call do not appear. Activity calls are given as the source filed them. Calls follow the shape of the full dose curve.
% is scaled to controls: 0 for no effect and ±100 for the full control effect; potency is read from the fitted curve at half-maximal effect.

Sequence of Acetylcholinesterase (Homo sapiens) (P22303 whole entry, looked up): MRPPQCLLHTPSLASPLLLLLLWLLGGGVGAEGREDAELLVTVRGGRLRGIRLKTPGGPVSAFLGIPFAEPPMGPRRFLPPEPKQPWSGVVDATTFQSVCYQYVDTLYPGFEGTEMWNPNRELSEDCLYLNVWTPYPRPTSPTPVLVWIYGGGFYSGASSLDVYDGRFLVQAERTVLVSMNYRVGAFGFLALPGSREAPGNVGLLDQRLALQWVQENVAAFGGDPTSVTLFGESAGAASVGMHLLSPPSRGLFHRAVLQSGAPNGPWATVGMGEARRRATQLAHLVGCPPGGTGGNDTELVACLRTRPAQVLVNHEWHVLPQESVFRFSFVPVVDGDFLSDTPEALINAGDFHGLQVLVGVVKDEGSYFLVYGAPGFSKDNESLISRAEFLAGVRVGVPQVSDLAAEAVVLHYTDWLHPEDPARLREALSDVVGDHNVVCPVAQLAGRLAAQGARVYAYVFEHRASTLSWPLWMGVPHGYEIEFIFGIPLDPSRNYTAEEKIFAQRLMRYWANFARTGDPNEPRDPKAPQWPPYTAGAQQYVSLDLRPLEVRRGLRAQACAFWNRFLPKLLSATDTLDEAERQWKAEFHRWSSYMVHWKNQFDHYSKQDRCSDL

For the first test, the target named is Acetylcholinesterase (Homo sapiens) (UniProt P22303). Nature of the test: Acetylcholinesterase (AChE) small molecule antagonists: enzyme-based qHTS assay (AID 1347397). Also: nearly all actives have a fitted effect of over 55% in size. As to conditions: Potency: AChE enzyme activity inhibition; outcome: AChE enzyme activity inhibition; series mostly up to 115 µM; activity change, negative = inhibition: at the top concentration. The procedure, abridged:
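Absorbance-based detection of thiocholine with DTNB served as the read-out. Recombinant human AChE was exposed to compound for 30 min at RT before a 10 min RT incubation with acetylthiocholine.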
Turning to `CC(=O)O[C@@H]1C[C@@H]2CC[C@@]1(C)C2(C)C`, the “activity change, negative = inhibition” value is -0.136% (inactive).

Regarding `C1CCC2(CCCCO2)OC1`, the “activity change, negative = inhibition” value is 0.235% (inactive).

For `CC(C(=O)O)c1ccc2c(c1)Cc1cccnc1O2` (stereo not drawn), the “activity change, negative = inhibition” value is -0.991% [at 53 µM] (inactive).

Turning to `CCCCCO`, the “activity change, negative = inhibition” value was -3% (inactive).

As to `Cc1c(C(=O)NN2CCCCC2)nn(-c2ccc(Cl)cc2Cl)c1-c1ccc(Cl)cc1`, the “activity change, negative = inhibition” value was 1.21% [at 53 µM] (inactive).

For `CC1CC(=O)CC(C)(C)C1` (stereo not drawn), the “activity change, negative = inhibition” value was -1.27% (inactive).

For `CC(C)=CCC/C(C)=C/CC/C(C)=C/CCC(=O)OC/C=C(\C)CCC=C(C)C`, the “activity change, negative = inhibition” value is 0.12% [at 53 µM] (inactive).

On to `NC[C@H]1O[C@H](O[C@H]2[C@H](O)[C@@H](O[C@H]3O[C@H](CO)[C@@H](O)[C@H](N)[C@H]3O)[C@H](N)C[C@@H]2N)[C@H](O)[C@@H](O)[C@@H]1O`, for which the activity change, negative = inhibition is 0.413% [at 10.5 µM] (inactive).

On to `CCCCCCC(O)CO` (stereo not drawn), for which the “activity change, negative = inhibition” value is -0.395% (inactive).

For the compound `CCCCCCCCCCCCCCCS(=O)(=O)Oc1ccccc1`, the “activity change, negative = inhibition” value is -6.44% [at 53 µM] (inactive).

Turning to `Cc1ccc(C2OC[C@@H]3OC(c4ccc(C)cc4)O[C@H]([C@H](O)CO)[C@@H]3O2)cc1` (stereo partly drawn), the “activity change, negative = inhibition” value was -1.18% (inactive).

As for `COc1cc(-c2nc(NC(=O)c3cc4cc(C)cc(C)c4n3CC(=O)O)sc2CCC2CCCCC2)c(OC)cc1Cl`, the “activity change, negative = inhibition” value is 1.27% (inactive).

Take `CC[C@@]1(O)C(=O)OCc2c1cc1n(c2=O)Cc2c-1nc1ccccc1c2/C=N/OC(C)(C)C`: the “activity change, negative = inhibition” value is -0.0345% [at 53 µM] (inactive).

With `C[Si](Cl)(c1ccccc1)c1ccccc1`, the “activity change, negative = inhibition” value was 0.682% (inactive).

`O=C(O)CCCc1ccccc1`: the “activity change, negative = inhibition” value was 0.131% [at 53 µM] (inactive).

In the case of `CCCCCCCCOCCCN`, the “activity change, negative = inhibition” value is -0.258% (inactive).

Take `CCCCOCCOC(=O)COc1nc(Cl)c(Cl)cc1Cl`: the “activity change, negative = inhibition” value was -1.55% (inactive).

As to `C=C1CC[C@H]2C[C@@H]1C2(C)C`, the “activity change, negative = inhibition” value was 0.197% (inactive).

For `O=CC=C(c1ccccc1)c1ccccc1`, the “activity change, negative = inhibition” value was 0% (inactive).

In the case of `CN1CCCC(n2nc(Cc3ccc(Cl)cc3)c3ccccc3c2=O)CC1` (stereo not drawn), the Potency is 27.5 µM (active).

Consider `NS(=O)(=O)Cc1noc2ccccc12`, for which the “activity change, negative = inhibition” value was 0.443% [at 53 µM] (inactive).

Regarding `CCOC(=O)C(C)Oc1ccc(Oc2nc3ccc(Cl)cc3o2)cc1` (stereo not drawn), the “activity change, negative = inhibition” value is -0.236% (inactive).

Take `OCCC(O)CO` (stereo not drawn): the “activity change, negative = inhibition” value was 0.409% (inactive).

Regarding `CC1c2ccccc2CN1NC(=O)c1ccc(Cl)c(S(N)(=O)=O)c1` (stereo not drawn), the “activity change, negative = inhibition” value was 1.25% [at 53 µM] (inactive).

Regarding `C=C(C)CCCC(C)CCO` (stereo not drawn), the “activity change, negative = inhibition” value is -1.1% (inactive).

On to `ON(Cc1ccccc1)Cc1ccccc1`, for which the “activity change, negative = inhibition” value is 2.47% (inactive).

With `CCOC(=O)CC(C)C`, the “activity change, negative = inhibition” value is 0.132% (inactive).

For `N=C(N)S(=O)O`, the “activity change, negative = inhibition” value was 1.02% (inactive).

In the case of `NC(=O)c1ccccc1[N+](=O)[O-]`, the “activity change, negative = inhibition” value is 0.566% (inactive).

In the case of `CC(C)CC(O)Cc1ccccc1` (stereo not drawn), the “activity change, negative = inhibition” value was -0.262% (inactive).

`CCCC(=O)C(CC)Sc1ccoc1C` (stereo not drawn): the “activity change, negative = inhibition” value was -0.411% (inactive).

In the case of `C=CC(C)(CCC=C(C)C)OC(=O)CC(C)C` (stereo not drawn), the “activity change, negative = inhibition” value is -1.24% (inactive).

As to `COC(=O)CC(C)=O`, the “activity change, negative = inhibition” value is -0.275% (inactive).

On to `O=C1C(O)=C(O)C(=O)C(O)=C1O`, for which the “activity change, negative = inhibition” value is 0.54% [at 53 µM] (inactive).

For the compound `CCC(OCCCOC)OC(C)=O` (stereo not drawn), the “activity change, negative = inhibition” value was -1.1% (inactive).

Take `CCN(CC)CCOc1ccc(Cc2ccccc2)cc1`: the “activity change, negative = inhibition” value was -0.831% [at 53 µM] (inactive).

`CCOC(=O)c1ccccc1OC`: the “activity change, negative = inhibition” value was -0.825% (inactive).

`CCCCCCCC/C=C/CCCOC(C)=O`: the “activity change, negative = inhibition” value is 3.88% (inactive).

Regarding `CC(S)C(C)S` (stereo not drawn), the “activity change, negative = inhibition” value was -2.41% (inactive).

For the next test the target is unchanged. Nature of the test: Acetylcholinesterase (AChE) small molecule antagonists: fluorescence cell-based qHTS assay (AID 1347398). Also: nearly all actives have a fitted effect of over 50% in size. The following applies: SH-SY5Y cells; Potency: AChE activity; outcome: AChE activity; series mostly up to 115 µM; activity change, negative = inhibition: at the top concentration. The method in brief: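 Fluorimetric cell-based assay: intact SH-SY5Y cells, 30 min compound preincubation at 37 C, acetylthiocholine substrate with thiol probe Thiolite Green, 40 min RT development, fluorescence 490/520 nm.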
For orientation: Quantitative high-throughput screening tests each substance at several concentrations.
Consider `CC(=O)O[C@@H]1C[C@@H]2CC[C@@]1(C)C2(C)C`, for which the “activity change, negative = inhibition” value was 1.63% (inactive).

Turning to `C1CCC2(CCCCO2)OC1`, the “activity change, negative = inhibition” value is 0.562% (inactive).

For the compound `CC(C(=O)O)c1ccc2c(c1)Cc1cccnc1O2` (stereo not drawn), the “activity change, negative = inhibition” value was 2.71% [at 53.7 µM] (inactive).

As for `CCCCCO`, the “activity change, negative = inhibition” value was 7.05% (inactive).

In the case of `Cc1c(C(=O)NN2CCCCC2)nn(-c2ccc(Cl)cc2Cl)c1-c1ccc(Cl)cc1`, the “activity change, negative = inhibition” value was 7.57% [at 53.7 µM] (inactive).

Regarding `CC1CC(=O)CC(C)(C)C1` (stereo not drawn), the “activity change, negative = inhibition” value was 3.64% (inactive).

For the compound `CC(C)=CCC/C(C)=C/CC/C(C)=C/CCC(=O)OC/C=C(\C)CCC=C(C)C`, the “activity change, negative = inhibition” value is 7.54% [at 53.7 µM] (inactive).

As to `NC[C@H]1O[C@H](O[C@H]2[C@H](O)[C@@H](O[C@H]3O[C@H](CO)[C@@H](O)[C@H](N)[C@H]3O)[C@H](N)C[C@@H]2N)[C@H](O)[C@@H](O)[C@@H]1O`, the activity change, negative = inhibition was 2.3% [at 10.5 µM] (inactive).

For the compound `CCCCCCC(O)CO` (stereo not drawn), the “activity change, negative = inhibition” value is 2.73% (inactive).

`CCCCCCCCCCCCCCCS(=O)(=O)Oc1ccccc1`: the “activity change, negative = inhibition” value is -4.63% [at 53.7 µM] (inactive).

On to `Cc1ccc(C2OC[C@@H]3OC(c4ccc(C)cc4)O[C@H]([C@H](O)CO)[C@@H]3O2)cc1` (stereo partly drawn), for which the “activity change, negative = inhibition” value was 2.7% (inactive).

With `COc1cc(-c2nc(NC(=O)c3cc4cc(C)cc(C)c4n3CC(=O)O)sc2CCC2CCCCC2)c(OC)cc1Cl`, the “activity change, negative = inhibition” value was -1.27% (inactive).

For `CC[C@@]1(O)C(=O)OCc2c1cc1n(c2=O)Cc2c-1nc1ccccc1c2/C=N/OC(C)(C)C`, the “activity change, negative = inhibition” value is -1.24% [at 53.7 µM] (inactive).

For `C[Si](Cl)(c1ccccc1)c1ccccc1`, the “activity change, negative = inhibition” value was 4.57% (inactive).

`O=C(O)CCCc1ccccc1`: the “activity change, negative = inhibition” value was 3.07% [at 53.7 µM] (inactive).

Turning to `CCCCCCCCOCCCN`, the “activity change, negative = inhibition” value is -3.6% (inactive).

`CCCCOCCOC(=O)COc1nc(Cl)c(Cl)cc1Cl`: the “activity change, negative = inhibition” value was -11.2% (inactive).

In the case of `C=C1CC[C@H]2C[C@@H]1C2(C)C`, the “activity change, negative = inhibition” value is 2.18% (inactive).

Regarding `O=CC=C(c1ccccc1)c1ccccc1`, the “activity change, negative = inhibition” value is -12.1% (inactive).

For `CN1CCCC(n2nc(Cc3ccc(Cl)cc3)c3ccccc3c2=O)CC1` (stereo not drawn), the Potency is 13.8 µM (active).

Take `NS(=O)(=O)Cc1noc2ccccc12`: the “activity change, negative = inhibition” value was -1.5% [at 53.7 µM] (inactive).

`CCOC(=O)C(C)Oc1ccc(Oc2nc3ccc(Cl)cc3o2)cc1` (stereo not drawn): the “activity change, negative = inhibition” value was -5.61% (inactive).

On to `OCCC(O)CO` (stereo not drawn), for which the “activity change, negative = inhibition” value is 1.6% (inactive).

`CC1c2ccccc2CN1NC(=O)c1ccc(Cl)c(S(N)(=O)=O)c1` (stereo not drawn): the “activity change, negative = inhibition” value was 3.25% [at 53.7 µM] (inactive).

As to `C=C(C)CCCC(C)CCO` (stereo not drawn), the “activity change, negative = inhibition” value is -7.86% (inactive).

Take `ON(Cc1ccccc1)Cc1ccccc1`: the “activity change, negative = inhibition” value was 3.1% (inactive).

As to `CCOC(=O)CC(C)C`, the “activity change, negative = inhibition” value is 3.49% (inactive).

In the case of `N=C(N)S(=O)O`, the “activity change, negative = inhibition” value was 7.17% (inactive).

Turning to `NC(=O)c1ccccc1[N+](=O)[O-]`, the “activity change, negative = inhibition” value is -1.19% (inactive).

Turning to `CC(C)CC(O)Cc1ccccc1` (stereo not drawn), the “activity change, negative = inhibition” value is -0.0628% (inactive).

Take `CCCC(=O)C(CC)Sc1ccoc1C` (stereo not drawn): the “activity change, negative = inhibition” value is -0.18% (inactive).

`C=CC(C)(CCC=C(C)C)OC(=O)CC(C)C` (stereo not drawn): the “activity change, negative = inhibition” value is -0.523% (inactive).

As to `COC(=O)CC(C)=O`, the “activity change, negative = inhibition” value was 6.19% (inactive).

In the case of `O=C1C(O)=C(O)C(=O)C(O)=C1O`, the “activity change, negative = inhibition” value is -1.35% [at 53.7 µM] (inactive).

Regarding `CCC(OCCCOC)OC(C)=O` (stereo not drawn), the “activity change, negative = inhibition” value was -5.64% (inactive).

As for `CCN(CC)CCOc1ccc(Cc2ccccc2)cc1`, the “activity change, negative = inhibition” value was -24.8% [at 53.7 µM] (inactive).

In the case of `CCOC(=O)c1ccccc1OC`, the “activity change, negative = inhibition” value is 1.11% (inactive).

In the case of `CCCCCCCC/C=C/CCCOC(C)=O`, the “activity change, negative = inhibition” value was -2.04% (inactive).

Consider `CC(S)C(C)S` (stereo not drawn), for which the “activity change, negative = inhibition” value was 1.83% (inactive).
